Out of some 2,200 compounds screened, about 480 (22%) were called active. The rule behind the calls is not given here. Not all results are given here. Entries with a potency or affinity are not part of this list.
Assay: S. Typhimurium GFP fluorescence modified counterscreen for PhoP regulon inhibitor project dose response (AID 1981)
Conditions: 4 h; series mostly up to 150 µM

SMILES | outcome
C=CCOc1ccc(/C=N/NC(=O)CN(c2cc(Cl)ccc2OC)S(=O)(=O)c2ccc(C)c([N+](=O)[O-])c2)cc1 | inactive
CN(CC(=O)Nc1ccc(C#N)cc1)Cc1ccc(Cl)cc1 | inactive
O=C(CSc1ccc(Cl)cc1)Nc1ccccc1N1CCN(C(=O)c2ccc(Cl)cc2)CC1 | inactive
Cc1nc(C(=O)Nc2ccc(Cl)cc2)nn1-c1ccc([N+](=O)[O-])cc1 | inactive
OC1(c2ccc3ccccc3c2)CCN(Cc2ccccc2)C1 (centres undefined) | inactive
NNC(=O)c1cc2ccccc2cc1O | inactive
NC(=NCCc1c[nH]c2ccccc12)NC(=O)c1ccc(F)cc1 | inactive
C=CCSc1ncnc2sc(C)c(C)c12 | inactive
Cc1cc2cc(CCNC(=O)c3cccs3)c(=O)[nH]c2cc1C | inactive
CCOC(=O)c1cnc2ccc(OC)cc2c1Nc1ccc2c(c1)OCCO2 | inactive
COc1cccc(Cn2cnc3c(NS(=O)(=O)c4cccc(Cl)c4Cl)c(C)c(C)cc32)c1 | inactive
Cc1cc(Oc2ccc(-c3nnc(-c4ccccc4)o3)cc2[N+](=O)[O-])ccc1Cl | inactive
O=c1[nH]c(CSc2nnc(NCCCN3CCOCC3)s2)nc2cc(Cl)ccc12 | inactive
O=C(Nc1ccc(O)cc1)c1cc2n(n1)C(C(F)(F)F)CC(c1ccco1)N2 (centres undefined) | inactive
CCOc1cc(C2Nc3cccc4cccc(c34)N2)ccc1O | inactive
OC(COc1ccc2c(c1)CCC2)Cn1cnc2ccccc21 (centres undefined) | inactive
O=C1CC(SCc2nc3ccccc3[nH]2)C(=O)N1c1ccc(Cl)cc1 (centres undefined) | inactive
Cc1c(Cl)cccc1NC(=O)CSc1ncnc2c1cnn2CCc1ccccc1 | inactive
Cc1ccc(S(=O)(=O)N2CCC(C(N)=O)CC2)c(C)c1C | inactive
O=C1C2=C(NC(=S)NC2c2ccc(Cl)cc2)NC(c2ccc(Cl)cc2)N1c1ccc(Cl)cc1 (centres undefined) | inactive
Cc1nc(-c2ccccc2)cc(=O)[nH]1 | inactive
CC(=O)C1=C(C)Nc2ncnn2C1c1ccccc1OCc1ccccc1 (centres undefined) | inactive
O=C(Nc1ccc2c(c1)OCO2)c1cnn2cccnc12 | inactive
CC(O)CNCCNCc1c(OCc2ccccc2)ccc2ccccc12 (centres undefined) | inactive
OCCN(Cc1ccccc1)Cc1ccc(Cl)cc1 | inactive

SMILES | outcome
N#CC1=C(N)Oc2c(O)cc3ccccc3c2C1c1ccsc1 (centres undefined) | inactive
COc1ccc(Nc2ccc3c(c2)=NC2(CCCCC2)[N+]=3[O-])cc1 | inactive
COc1ccc(Nc2sc(C(=O)Nc3cccc(Cl)c3)c(N)c2C(=O)Nc2ccccc2OC)cc1 | inactive
COc1ccc(OCCSc2nnc(-c3ccc(OC)cc3)n2N)cc1 | inactive
O=C(CC(NS(=O)(=O)c1ccc(Cl)cc1)c1ccco1)N1CCc2ccccc21 (centres undefined) | inactive
Cc1cc(-c2nnc(-c3ccccc3)c(-c3ccccc3)n2)c(C)o1 | inactive
CO/N=C\CC(=O)Nc1ccc(F)cc1 | inactive
Cc1ccc(NC(=S)NCc2cccnc2)cc1 | inactive
Oc1ccc(/C=N/NC(=S)Nc2cccnc2)c(O)c1 | inactive
COc1cccc(NC(=O)NCCCN2CCN(c3ccc(F)cc3)CC2)c1 | inactive
Cc1ccc(-n2c(C)cc(-c3csc(N)n3)c2C)cc1 | inactive
CCOc1ccc(C(=O)NC(=S)Nc2ccc(N3CCCCC3)cc2)cc1[N+](=O)[O-] | inactive
CCOc1ccc(CSC(=N)N)cc1[N+](=O)[O-] | inactive
CCOc1ccc(C(=O)Nc2ccccc2CC)cc1[N+](=O)[O-] | inactive
CC(C)NC(=O)/C(=N\O)c1ccccc1 | inactive
Cc1ccc(Oc2nnc(-c3ccccc3)c3ccccc23)cc1 | inactive
CCn1c(SCC(=O)N2CCCCC2)nc(O)cc1=O | inactive
Cc1ccc(Nc2cc(=O)[nH]c(=O)[nH]2)c(C)c1 | inactive
CCn1c2ccccc2c2cc(C3N=C(N)Nc4nc5ccccc5n43)ccc21 (centres undefined) | inactive
CCn1cc(C(=O)O)c(=O)c2cc(OC)ccc21 | inactive
COc1ccc(Oc2coc3cc(OC(=O)c4cccs4)ccc3c2=O)cc1 | inactive
CCOC(=O)c1ccc(NC(=O)Nc2cc(C)on2)cc1 | inactive
COC(=O)C1C(=O)C=C(N2CCOCC2)CC1(C)C (centres undefined) | inactive
O=C(CNC(=O)OCc1ccccc1)NCC(=O)N1CCCC1C(=O)OCc1ccccc1 (centres undefined) | inactive
COc1ccc(C2=C(Nc3ccc(C)cc3)c3ccccc3C2=O)cc1 | inactive

SMILES | outcome
O=c1c(Cl)c(Cl)cnn1Cc1ccccc1Cl | inactive
N=c1sccn1CC(=O)Nc1ccccc1Oc1ccccc1 | inactive
CC(=O)N1CCC(N(CCN2CCOCC2)C(=S)Nc2cccc(C)c2C)CC1 | inactive
CCCNC(=O)COC(=O)CCC(=O)c1ccc(F)cc1 | inactive
NC(=NCc1ccc2c(c1)OCO2)NC(=O)c1ccccc1 | inactive
O=C(CN1CCCCC1)Nc1cccc2c1OCO2 | inactive
O=C(Nc1ccc2oc(-c3ccc(Cl)c(Cl)c3)nc2c1)c1ncn[nH]1 | inactive
CCOC(=O)C1=C(C)Nc2nc3ccccc3n2C1c1cccs1 (centres undefined) | inactive
COc1ccc(-c2nc3ccccc3c(=O)n2-c2nccs2)cc1 | inactive
Brc1cccc(CNc2nc3ccccc3n2CCN2CCCCC2)c1 | inactive
CC(=O)N1C(=O)C2(C(C#N)=C(N)Oc3c2c(C)nn3-c2ccccc2)c2ccccc21 (centres undefined) | inactive
CCCCn1cnc2c(cnn2-c2ccc(F)cc2)c1=O | inactive
CC(NC(=O)C1(C)CC1(Br)Br)C(C)(C)C (centres undefined) | inactive
Cc1ccc(C(=O)C(OC(=O)COc2ccccc2C)c2ccccc2)cc1 (centres undefined) | inactive
Cc1ccc(C(=O)NNc2c3ccccc3nc3ccccc23)cc1 | inactive
O=C(NCCc1ccccc1)c1ccc2nc(-c3ccco3)c(-c3ccco3)nc2c1 | inactive
C=CCOc1ccccc1CNCCCN1CCOCC1 | inactive
O=c1[nH]c(NCc2ccco2)nnc1Cc1ccccc1Cl | inactive
O=C(NNc1c2ccccc2nc2ccccc12)c1cccc(O)c1 | inactive
Nc1cc(N)cc(-c2nc3ccccc3[nH]2)c1 | inactive
COc1ccc(S(=O)(=O)n2nc(OC(=O)c3cccs3)cc2N)cc1 | inactive
CC(=O)C1=C(C)NC(SCSc2ccccc2)=C(C#N)C1c1cccnc1 (centres undefined) | inactive
S=C(Nc1ccc(Cl)c(Cl)c1)N1CCOCC1 | inactive
COC(=O)CCC(=O)Nc1ccc(Cl)c(Cl)c1 | inactive
